Here are results for seven compounds from PubChem BioAssay (Tox21).

Values joined by “and” are separate entries in the source; they are usually repeats but may differ in a detail not shown here. Equal values may be shown once. Inconclusive results are not listed. Where a structure was tested more than once in an assay, its records may differ in their call. Active and inactive are the calls of the source. Unless noted, calls follow the shape of the dose curve; as a rule, active = well fitted curve in the direction sought with a large enough effect in the repeat runs; inconclusive = weak or mixed curves; inactive = no such curve, though single readings can be large; an effect the other way counts as inactive or inconclusive.

Assay [1] can be described thus: A CellTox Green Cytotoxicity Assay to monitor cytotoxicity in HEK293 cells - 32 hour (AID 1224881). Also: nearly all actives have a fitted effect of over 40% in size. Also: potency is read from the fitted curve at half-maximal effect. Summed up:
(§1)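 Dead-cell fluorescence measured kinetically: asymmetric cyanine dye, HEK293, 600 cells/well, 5 h settle, 23 nL cpd/DMSO, 37 C, reads 0–40 h every 8 h.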

Assay [2] can be described thus: A CellTox Green Cytotoxicity Assay to monitor cytotoxicity in HepG2 cells - 0 hour (AID 1224882). Also: % is scaled to controls: 0 for no effect and ±100 for the full control effect; nearly all actives have a fitted effect of over 35% in size. Summed up:
(§2)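 First, HepG2 cells (600/well) mixed with reagent were plated; second, after 5 h at 37 C they received compounds via pintool; third, fluorescence was measured at 0 h through 40 h at 8 h intervals.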

The nature of assay [3]: A CellTox Green Cytotoxicity Assay to monitor cytotoxicity in HepG2 cells - 32 hour (AID 1224883). Also: nearly all actives have a fitted effect of over 50% in size. Also: potency is read from the fitted curve at half-maximal effect. Summed up: as §2
The nature of assay [4]: A CellTox Green Cytotoxicity Assay to monitor cytotoxicity in HEK293 cells - 8 hour (AID 1224884). Also: nearly all actives have a fitted effect of over 35% in size. Also: potency is read from the fitted curve at half-maximal effect. In outline:
as §1

Assay [5] can be described thus: qHTS RealTime-Glo MT Cell Viability Assay in HepG2 cells - 16 hour (AID 1224885). Also: nearly all actives have a fitted effect of over 50% in size. Also: potency is read from the fitted curve at half-maximal effect. Summed up:
(§3)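 Cell number in HepG2 cultures estimated from NanoLuc luminescence generated by metabolic reduction of a prosubstrate by living cells. The homogeneous, nonlytic format allowed repeated reads at 0, 8, 16, 24, 32 and 40 h of compound exposure.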
On the technique in general: In qHTS, concentration-response curves come from the screen itself.

Assay [6] can be described thus: qHTS RealTime-Glo MT Cell Viability Assay in HEK293 cells - 24 hour (AID 1224886). Also: nearly all actives have a fitted effect of over 50% in size. Also: potency is read from the fitted curve at half-maximal effect. Summed up: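 Homogeneous bioluminescent viability format in HEK293 cells (600 cells/well). Following 5 h at 37 C/5% CO2, 23 nL compound was pintooled; the signal was measured repeatedly during 40 h incubation.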
Assay [7] can be described thus: A CellTox Green Cytotoxicity Assay to monitor cytotoxicity in HEK293 cells - 16 hour (AID 1224888). Also: nearly all actives have a fitted effect of over 35% in size. Also: potency is read from the fitted curve at half-maximal effect. In outline: as §1
Assay [8] is described as follows: qHTS RealTime-Glo MT Cell Viability Assay in HepG2 cells - 0 hour (AID 1224889). Also: % is scaled to controls: 0 for no effect and ±100 for the full control effect; nearly all actives have a fitted effect of over 50% in size. Summed up:
as §3

Assay [9] is described as follows: A CellTox Green Cytotoxicity Assay to monitor cytotoxicity in HepG2 cells - 8 hour (AID 1224890). Also: nearly all actives have a fitted effect of over 45% in size. Also: potency is read from the fitted curve at half-maximal effect. Summed up:
as §2

A short description of assay [10]: qHTS assay to identify small molecule antagonists of the estrogen receptor alpha (ER-alpha) signaling pathway using the BG1 cell line in the presence of 0.1 nM 17-beta-estradiol - cell viability counter screen (AID 1259241). Also: % is scaled to controls: 0 for no effect and ±100 for the full control effect; nearly all actives have a fitted effect of over 40% in size. In outline:
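VM7Luc4E2, 4,000 cells/well, phenol red-free medium + 10% charcoal-stripped FBS; 24 hr plating; cpd + 0.1 nM E2 final, 22 hr 37C/5% CO2; CellTiter-Fluor 30 min, fluorescence.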

Assay [11] in a line: qHTS assay to identify small molecule antagonists of the androgen receptor (AR) signaling pathway using the MDA cell line in the presence of 0.5 nM R1881 - cell viability counter screen (AID 1259242). Also: nearly all actives have a fitted effect of over 45% in size. Also: potency is read from the fitted curve at half-maximal effect. In outline:
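qHTS format. MDA-kb2 (MMTV-luc, AR/GR responsive) + cpd + 0.5 nM R1881 final, 16 hr 37C/0% CO2 → CellTiter-Fluor 30 min → fluorescence intensity.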

Assay [12] addresses Estrogen receptor (Homo sapiens) (UniProt P03372). The experiment in a line: qHTS assay to identify small molecule antagonists of the estrogen receptor alpha (ER-alpha) signaling pathway using the BG1 cell line in the presence of 0.1 nM 17-beta-estradiol (AID 1259244). Summed up:
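Reporter is a stably transfected luciferase under four estrogen responsive elements in VM7Luc4E2 cells expressing native full-length ER-alpha; inhibition of 0.1 nM (final) 17beta-estradiol-driven signal over 22 h is read by luminescence.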

Assay [13] is described as follows: qHTS assay to identify small molecule HDAC inhibitors (AID 1259364).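 Also: wild-type HCT-116 cells with endogenous class I/II HDAC activity; top concentration of the series differs between compounds; % is scaled to controls: 0 for no effect and ±100 for the full control effect; nearly all actives have a fitted effect of over 45% in size.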 In outline:
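Quantitative high-throughput format: overnight-seeded HCT-116 cells got compounds for 2 hr at 37C; HDAC-Glo I/II reagent added, 30 min RT, luminescence measured.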

Assay [14] is described as follows: qHTS assay to identify small molecule HDAC inhibitors - cell viability counter screen (AID 1259365). Summed up:
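Luminescence from CellTiter-Glo, developed 30min at room temperature, reports viability of wild-type HCT-116 cells treated 2hr with compounds at 37 C and 5% CO2 after overnight plating.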

Assay [15] can be described thus: qHTS assay to identify small molecule agonists of the sonic hedgehog signaling (Shh) pathway - cell viability counter screen (AID 1259366). In outline: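 Cytotoxicity counter screen run in the same wells as the Shh reporter assay. NIH/3T3 cells carrying a Gli1 response element–driven luciferase were treated with DMSO-dissolved compounds for 24hr, and live-cell protease activity was measured with CellTiter-Fluor.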

A short description of assay [16]: qHTS assay to identify small molecule antagonists of the sonic hedgehog signaling (Shh) pathway - cell viability counter screen (AID 1259367). Also: % is scaled to controls: 0 for no effect and ±100 for the full control effect; nearly all actives have a fitted effect of over 55% in size. Summed up: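 Conditioned medium drove Shh signaling in 3T3 Gli1-Luc cells exposed to compounds at 37C and 5% CO2. Viability was determined from CellTiter-Fluor fluorescence, with reagent incubated 1 hr after 23 hr of treatment.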

Assay [17] is described as follows: qHTS assay to identify small molecule agonists of the sonic hedgehog signaling (Shh) pathway (AID 1259368; calls by dose curve;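 also: NIH/3T3-derived 3T3Gli1-Luc cells carrying a stable Gli1-driven firefly luciferase reporter; series mostly up to about 92 µM; % is scaled to controls: 0 for no effect and ±100 for the full control effect; nearly all actives have a fitted effect of over 15% in size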). In outline: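 Quantitative high-throughput format using a Gli1-driven firefly luciferase reporter line derived from NIH/3T3 cells. After a 24 hr compound treatment at 37 C and 5% CO2, luminescence reported Gli1 response element activity.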
Assay [18] can be described thus: qHTS assay to identify small molecule phospholipidosis (PLD) inducers (AID 1259344; active = well fitted curve in the direction sought with a large enough effect; an effect the other way counts as inactive or inconclusive; also: potency is read from the fitted curve at half-maximal effect). In outline: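 After 4 h attachment on collagen I, HepG2 cells were dosed with compound alongside LipidTOX Red, kept 24 h at 37 C, fixed, and imaged for lamellar phospholipid pits.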
The nature of assay [19]: qHTS RealTime-Glo MT Cell Viability Assay in HEK293 cells - 8 hour (AID 1224887). In outline: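 600 HEK293 cells per well, dispensed already mixed with RealTime-Glo MT reagents. Compound dosing came 5 h later. The same wells were read for luminescence at 0, 8, 16, 24, 32 and 40 h of exposure at 37 C.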
Assay [20] concerns the target Androgen receptor (Homo sapiens) (UniProt P10275). Kind of assay: qHTS assay to identify small molecule antagonists of the androgen receptor (AR) signaling pathway using the MDA cell line in the presence of 0.5 nM R1881 (AID 1259243). Summed up: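 Antagonist mode quantitative HTS in MDA-kb2 MMTV-luciferase cells, agonist R1881 at 0.5 nM final, 16 hr exposure at 37C and 0% CO2, luminescent detection.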

Chain of Androgen receptor (Homo sapiens) (P10275 whole entry, looked up): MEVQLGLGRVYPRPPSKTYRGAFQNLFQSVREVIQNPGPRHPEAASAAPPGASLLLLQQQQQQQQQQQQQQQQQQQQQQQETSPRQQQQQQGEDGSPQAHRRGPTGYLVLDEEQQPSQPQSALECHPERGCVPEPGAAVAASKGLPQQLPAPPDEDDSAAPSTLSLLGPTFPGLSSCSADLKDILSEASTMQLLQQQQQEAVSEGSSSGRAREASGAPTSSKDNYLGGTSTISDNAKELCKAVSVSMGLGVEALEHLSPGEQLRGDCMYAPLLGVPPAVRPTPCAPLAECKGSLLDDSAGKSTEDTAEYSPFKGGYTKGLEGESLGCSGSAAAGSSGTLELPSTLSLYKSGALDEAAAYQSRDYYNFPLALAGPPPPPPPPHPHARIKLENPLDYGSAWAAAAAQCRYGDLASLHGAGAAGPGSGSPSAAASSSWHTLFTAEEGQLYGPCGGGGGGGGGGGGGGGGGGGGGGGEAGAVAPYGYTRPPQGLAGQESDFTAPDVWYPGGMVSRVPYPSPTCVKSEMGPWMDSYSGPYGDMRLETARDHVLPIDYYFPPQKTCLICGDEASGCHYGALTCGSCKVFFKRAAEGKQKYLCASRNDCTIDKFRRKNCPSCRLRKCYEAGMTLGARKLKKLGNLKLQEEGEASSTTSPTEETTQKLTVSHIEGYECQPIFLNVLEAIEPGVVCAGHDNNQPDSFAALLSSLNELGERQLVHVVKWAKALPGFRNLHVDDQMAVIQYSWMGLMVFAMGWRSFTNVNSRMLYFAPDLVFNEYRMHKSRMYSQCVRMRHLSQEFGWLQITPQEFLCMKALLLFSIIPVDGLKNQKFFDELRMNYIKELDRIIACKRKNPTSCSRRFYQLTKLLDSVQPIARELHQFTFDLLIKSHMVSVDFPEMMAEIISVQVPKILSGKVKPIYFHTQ
Chain of Estrogen receptor (Homo sapiens) (P03372 whole entry, looked up): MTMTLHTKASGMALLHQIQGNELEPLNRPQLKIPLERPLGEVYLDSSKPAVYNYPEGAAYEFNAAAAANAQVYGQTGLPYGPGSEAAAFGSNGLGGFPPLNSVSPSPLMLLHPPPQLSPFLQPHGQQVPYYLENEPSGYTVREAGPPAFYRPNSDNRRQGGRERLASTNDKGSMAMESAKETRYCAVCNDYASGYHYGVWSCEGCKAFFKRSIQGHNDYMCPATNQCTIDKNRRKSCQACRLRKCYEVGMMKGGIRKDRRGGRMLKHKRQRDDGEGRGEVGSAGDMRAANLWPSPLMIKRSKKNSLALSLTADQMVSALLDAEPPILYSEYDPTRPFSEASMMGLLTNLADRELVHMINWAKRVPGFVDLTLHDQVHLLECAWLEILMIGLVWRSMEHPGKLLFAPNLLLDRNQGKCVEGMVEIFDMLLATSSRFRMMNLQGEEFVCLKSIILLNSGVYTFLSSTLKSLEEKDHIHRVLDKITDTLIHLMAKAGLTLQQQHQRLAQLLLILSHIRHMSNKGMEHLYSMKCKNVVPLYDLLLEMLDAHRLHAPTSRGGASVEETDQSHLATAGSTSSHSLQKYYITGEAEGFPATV

With `Cc1ncc([N+](=O)[O-])n1C`, the Potency result in assay [1], in [2], in assay [3], in [5], in assay [6] and in assay [7] was “inactive” in each case. Also, the Potency result in assay [8], in [9], in assay [10], in assay [11], in assay [12] and in [13] was “inactive” throughout. The Potency result in assay [14], in assay [15] and in [16] was “inactive” throughout. Further, in [4], the Potency was 48.3 µM (active) and inactive. In addition, the call in assay [17] was inactive.

As for `CC12CCC(CC1)C(C)(C)O2`, the Potency entry in [1], in assay [2], in assay [3], in [4], in assay [5] and in assay [6] was “inactive” in each case. In addition, the Potency entry in assay [7], in [8], in assay [9], in assay [10], in [11] and in assay [12] was “inactive” throughout. Moreover, the Potency result in assay [18], in assay [13], in [14], in [15] and in assay [16] was “inactive” in each case. The compound was called inactive in assay [17].

As to `CC/C(=C(\c1ccccc1)c1ccc(OCCN(C)C)cc1)c1ccccc1`, the Potency in assay [1] is 35 µM (active) [middle of 5 runs]; in assay [3], 43.6 µM (active) [middle of 5 runs]; in assay [4], 44 µM (active) [middle of 5 runs]; in assay [5] it was 43.6 µM (active) [middle of 5 runs]; in assay [6], 24.5 µM (active) [middle of 5 runs]; in assay [19] it was 39.2 µM (active) [middle of 4 runs]. Besides, the Potency in assay [7] is 39.2 µM (active) [middle of 5 runs]; in assay [9], 55.3 µM (active) and 54.9 µM (active) and 49 µM (active); in [11] it was 61.1 µM (active) [middle of 4 runs]; in assay [18], 11.2 µM (active). Besides, the Potency result in assay [2], in assay [13] and in assay [14] was “inactive” each time. In assay [17], the compound was classed as inactive.

`CCCC[P+](CCCC)(CCCC)CCCC`: the Potency result in assay [1], in [2], in [3], in [4], in assay [5] and in [7] was “inactive” throughout. The Potency entry in assay [8], in assay [9], in assay [10], in assay [11], in [13] and in assay [14] was “inactive” in each case. Besides, the Potency result in assay [15] and in assay [16] was “inactive” throughout. The Potency in assay [6] is 19.4 µM (active) and 4.36 µM (active). In [17], the compound was classed as inactive.

Turning to `CS(=O)(=O)OCCCCOS(C)(=O)=O`, the Potency entry in [1], in assay [2], in assay [3], in [4], in assay [5] and in [6] was “inactive” each time. The Potency entry in assay [7], in assay [8], in assay [9], in assay [10], in assay [11] and in assay [12] was “inactive” each time. Moreover, the Potency result in [18], in assay [13], in [14], in assay [15] and in assay [16] was “inactive” throughout. For the same compound, the compound was called inactive in assay [17].

Take `Nc1ccc(S(N)(=O)=O)cc1`: the Potency result in [1], in assay [2], in [3], in [4], in assay [5] and in assay [6] was “inactive” throughout. The Potency result in assay [7], in assay [8], in [9], in assay [10], in assay [11] and in assay [18] was “inactive” throughout. Moreover, the Potency entry in [13], in assay [14], in assay [15] and in assay [16] was “inactive” each time. For the same compound, the compound was classed as inactive in assay [17].

Take `CCCCC1(COC(=O)CCC(=O)O)C(=O)N(c2ccccc2)N(c2ccccc2)C1=O`: the Potency entry in assay [1], in assay [2], in assay [3], in assay [4], in assay [5] and in assay [6] was “inactive” in each case. The Potency entry in assay [7], in assay [9], in assay [10], in [11], in assay [20] and in [12] was “inactive” each time. Further, the Potency entry in assay [18], in [13], in assay [14], in assay [15] and in [16] was “inactive” in each case. Further, in assay [17], the outcome was inactive.
